# Assay outcomes (PubChem)
# The list is not random: actives were taken first. Their share in the collection is about 4.2%.
# Cav3 T inh – Cav3.2 calcium influx blockers – cell-based, Fluo-4 calcium fluorescence, FDSS, MLSMR library, primary screen. Voltage-dependent T-type calcium channel subunit alpha-1H (Homo sapiens), O95180. Cav3.2-expressing cells; stronger effect = lower value. B-score at 10 µM. hit rate 4% among 100,000. AID 449739, 2010;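 active = single-dose well whose peak fluorescence ratio is a statistical outlier from its plate by either plate-standardised score or position-corrected B-score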
# CD11b adhes enh – enhancers of CD11b/CD18 adhesion to fibrinogen, primary screen, K562 cells, luminescence. hit rate 0.07% among 93,000. Integrin beta-2 (Homo sapiens) + Integrin alpha-M (Homo sapiens), P05107+P11215. ATPlite luminescence. activation, % at 10 µM;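 active = 10 µM primary screen giving 50% or more activity, confirmed by 40% or more on retest at that dose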
# Target sequence (P05107 whole entry, looked up, other chains not shown): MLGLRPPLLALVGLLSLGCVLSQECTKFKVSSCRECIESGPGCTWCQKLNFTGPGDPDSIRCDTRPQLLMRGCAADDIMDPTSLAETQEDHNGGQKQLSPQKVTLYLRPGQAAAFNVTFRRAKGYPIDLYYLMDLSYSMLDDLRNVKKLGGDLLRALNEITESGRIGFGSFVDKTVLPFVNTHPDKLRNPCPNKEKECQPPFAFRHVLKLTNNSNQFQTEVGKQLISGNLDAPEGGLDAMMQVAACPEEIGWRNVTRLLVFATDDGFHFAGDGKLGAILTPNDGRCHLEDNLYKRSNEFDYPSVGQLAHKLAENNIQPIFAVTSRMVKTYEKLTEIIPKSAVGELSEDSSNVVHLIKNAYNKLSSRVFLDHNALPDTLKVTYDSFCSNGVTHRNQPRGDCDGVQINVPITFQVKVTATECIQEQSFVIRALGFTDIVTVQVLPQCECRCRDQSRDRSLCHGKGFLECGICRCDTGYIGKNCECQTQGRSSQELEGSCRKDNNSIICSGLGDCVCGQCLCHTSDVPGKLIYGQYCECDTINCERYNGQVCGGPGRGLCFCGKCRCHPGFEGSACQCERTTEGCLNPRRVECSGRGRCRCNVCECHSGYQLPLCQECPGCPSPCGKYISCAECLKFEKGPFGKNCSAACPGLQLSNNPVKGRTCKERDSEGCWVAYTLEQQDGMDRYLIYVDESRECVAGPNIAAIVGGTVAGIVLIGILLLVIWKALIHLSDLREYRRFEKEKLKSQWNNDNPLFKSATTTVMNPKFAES
# Mac1 fbg inh – inhibitors of CD11b/CD18 adhesion to fibrinogen, primary screen, K562 cells, luminescence | Integrin beta-2 (Homo sapiens) + Integrin alpha-M (Homo sapiens), P05107+P11215 | ATPlite luminescence; Mn2+ added to activate the integrin | inhibition, % at 10 µM | hit rate 0.54% among 93,000;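 active = primary inhibition of 50% or more at 10 µM, then 40% or more on retest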
# Ec RNAP inh – E. coli RNAP inhibitors, biochemical; hit rate 0.2% among 62,000; DNA-directed RNA polymerase subunit beta (Escherichia coli (strain K12)), P0A8V2; E. coli RNA polymerase, fluorescence transcription assay; AID 559, 2006; inhibition, %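 (tested at 10 µM)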; in the data active = inhibition above about 20%;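 note: 0% = enzyme without compound and 100% = no enzyme blank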
# Pyk2 oligo antag – antagonists of Pyk2 self-association, primary screen, Q293 cells, FERM NanoBiT luminescence, HTS. stronger effect = lower value. z-score (the deposit names both 25 µM and 10 µM). hit rate 0.83% among 99,000. AID 1347419, 2020;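 active = Z-score of -3 or lower, scaled per plate to the spread of control and sample wells; inactive = z-score above -3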;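 note: negative z-score means lost luminescence so less FERM oligomerization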
# Numbers without * were called inactive; . = no result shown.
SMILES,Cav3 T inh,CD11b adhes enh,Mac1 fbg inh,Ec RNAP inh,Pyk2 oligo antag
COc1cc(C(=O)Nc2ccc(-n3cnnn3)c(C)c2)cc(OC)c1OC,-4.36*,2.0,-22.7,7.1,-0.01
Cc1ccc(-c2cc(C(=O)N/N=C/c3c(C)nn(-c4ccccc4)c3C)[nH]n2)cc1,.,-2.2,17.5,.,-3.05*
O=C(Nc1ccccc1C(=O)O)c1ccc(Br)o1,.,0.8,-3.9,.,-0.23
CCOC(=O)c1c(C)[nH]c(C(=O)C(C)Sc2ccc(Cl)cc2)c1C (configuration not stated),-5.81*,.,.,.,0.71
CCOC(=O)C1=C(C)N=C2SCCC(=O)N2C1c1ccc(C(=O)OC)cc1 (configuration not stated),0.683,-0.5,-7.3,4.5,0.34
O=C(CCn1c(=O)c2ccccc2n(Cc2ccccc2)c1=O)NCc1ccc2c(c1)OCO2,.,-0.4,-11.2,.,0.48
CC(=O)Nc1cc(OC(C)=O)c2nonc2c1OC(C)=O,1.78,-4.7,58.7*,3.4,-0.26
CCCOc1ccc(C(=O)N2CCN(c3ccc(N)cc3Cl)CC2)cc1,-0.037,1.2,-4.5,9.7,-3.9*
Cc1cccc(OCCCSc2nc3ccccc3[nH]2)c1,-8.07*,-7.8,37.0,.,0.69
Cc1ccccc1NC(=O)N(CCc1nc2ccccc2[nH]1)Cc1ccccc1,-4.04*,.,.,.,0.07
COc1ccc(C(=O)Nc2ccc([N+](=O)[O-])cn2)c(OC)c1,.,13.3,28.2,.,.
CCOC(=O)c1c(NC(=S)NC(=O)c2ccc(Cn3cc(Cl)cn3)o2)sc2c1CCC(C)C2 (configuration not stated),-0.865,201.1*,-1.5,.,0.61
CCN1C(=O)N(C)[C@@H](c2ccccc2)C(C(=O)OC)=C1C,0.38,.,.,.,.
CC(C)C[C@H](NC(=O)OC(C)(C)C)C(=O)N/N=C/c1ccc2nccnc2c1,0.484,-0.2,-13.9,.,3.63
COc1cccc(C(=O)NCC(=O)OCC(=O)Nc2cc(OC)c([N+](=O)[O-])cc2C)c1,.,2.5,-14.8,.,.
CCn1c(CN2CCN(c3ccc(Cl)cc3)CC2)nc2ccccc21,-6.67*,.,.,.,-0.99
COc1ccc(OCC(O)CNc2ccc(Br)cc2)cc1 (configuration not stated),-4.22*,-0.2,8.9,-0.1,-0.56
CC1=C(C(=O)OCc2ccc3c(c2)OCO3)C(c2ccc(Cl)cc2)NC(=O)N1 (configuration not stated),-0.614,-5.8,-8.7,7.5,-3.23*
CCC1(C(=O)c2ccccc2)C2c3cc(Br)ccc3OC(=O)C21C(=O)N1CCOCC1 (configuration not stated),-4.25*,.,.,.,-1
NC(=O)CC(NC(=O)Cc1ccc(Br)cc1)c1ccc(N2CCC(Cc3ccccc3)CC2)c([N+](=O)[O-])c1 (configuration not stated),-0.867,.,.,.,.
CCC(C)NC(=O)c1ccc([N+](=O)[O-])c(Cl)c1 (configuration not stated),.,8.5,-4.8,.,.
CC(=O)N(Cc1ccc(F)cc1)C1=C(NCCc2ccccc2)C(=O)c2ccccc2C1=O,-2.74,2.6,12.2,.,-3.18*
CCOc1cc(CN2CCN(c3cccc(C(F)(F)F)c3)CC2)ccc1OC,-4.4*,0.9,-5.2,.,-0.74
CC(/C=N\NC(=O)CN1CCN(S(=O)(=O)c2ccc(C)cc2)CC1)=C\c1ccccc1,.,23.3,5.3,.,.
CC(C)NC(=O)c1ccc2c(=O)n(C3CCCC3)c(=S)[nH]c2c1,-0.487,11.2,-13.7,5.0,0.45
SMILES,Cav3 T inh,CD11b adhes enh,Mac1 fbg inh,Ec RNAP inh,Pyk2 oligo antag
CN(CC(=O)Nc1cccc2ccccc12)C(=O)/C=C/c1cccs1,.,-0.2,4.3,.,.
O=C(CSc1nc2ccc([N+](=O)[O-])cc2[nH]1)NCCc1ccccc1,-1.5,.,.,.,1.4
O=C(O)c1cnc(-c2ccccc2)nc1Sc1cccc(Cl)c1,-6.28*,-5.5,61.7*,.,-0.8
CCOC(=O)c1cc2c(C)n(-c3ccc(OCC)cc3)c(C)c2ccc1=O,-2.89,.,.,.,-0.41
Cc1ccc(S(=O)(=O)N2CCCC(NC(=O)N3CCN(c4ccccc4)CC3)C2)cc1 (configuration not stated),-4.43*,-3.4,4.3,-1.0,-0.42
CCCCCC(=O)N1CC2(CC(c3cccc(NC(=O)CC)c3)=NO2)C[C@H]1C(N)=O (some centres not stated),0.298,.,.,.,.
COc1ccc(Nc2ncc(C(=O)N3CCN(c4ccc(F)cc4)CC3)c3ccccc23)cc1,-5.9*,.,.,.,-0.82
COc1cc(NC(=O)CN2CCN(S(=O)(=O)c3ccc(C(C)C)cc3)CC2)cc(OC)c1,-4.21*,0.8,12.9,5.2,-1.13
CCOc1ccc(NC(=O)CC2CC(C)(C)OC2=O)cc1 (configuration not stated),0.109,0.3,-5.3,8.8,-0.78
